# From PubChem
# HP1b chromo inh – blocks HP1-beta chromodomain binding to methylated histone tails | AlphaScreen HP1-beta / biotin-H3K9me3 peptide binding | AID 540317 | 390,000 tested, 0.56% active | Potency, µM (highest dose often 114 µM), without a hit: at the top dose activity change, negative = inhibition, hits mostly inhibitors; further: nearly all actives have a fitted effect of over 70% in size
# Target sequence (P83916 whole entry, looked up): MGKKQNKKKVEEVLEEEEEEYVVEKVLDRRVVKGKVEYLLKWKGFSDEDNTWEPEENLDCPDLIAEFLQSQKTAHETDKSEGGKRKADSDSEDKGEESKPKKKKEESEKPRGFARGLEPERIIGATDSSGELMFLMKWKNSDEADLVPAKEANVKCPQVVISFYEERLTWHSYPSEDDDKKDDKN
#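 HP1-beta protein (50 nM final) preincubated 30 min at room temperature with biotinylated H3(1-18)K9me3 peptide (50 nM) in PBS pH 7.4, 0.01% Tween-20, then compound added for 30 min. AlphaScreen streptavidin donor/nickel chelate acceptor beads (10 ug/mL final), 30 min dark, luminescence read.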
# Sfp inh – blocks B. subtilis Sfp PPTase activity. Biochemical Sfp PPTase activity, qHTS. 310,000 tested, 3.5% active. Potency, µM, inactives show largest response in the series, negative = inhibition, most hits filed as inhibitors. Q9F4F7;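 further: the enzyme is Sfp with the accession as filed and its product quenches rhodamine fluorescence; 0% = enzyme reaction without inhibitor and -100% = no enzyme wells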
#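 Fluorescence-quenching assay: 15 nM Sfp-PPTase preincubated 15 min at room temperature with compound, then 5 uM rhodamine-CoA and 12.5 uM BHQ-2-labelled YbbR peptide added. Fluorescence (ex 525/em 598 nm) read at start and after 30 min; difference gives rate.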
# L3MBTL1 block – L3MBTL1 (human) inhibition | Q9Y468 | AlphaScreen L3MBTL1–H3K9me1 peptide binding | Potency, µM (doses to about 57.1 µM), without a hit: at the top dose activity, negative = inhibition, usual class: inhibitors | 230,000 tested, 0.66% active | AID 485360; further: on the % scale 0 is the no-effect control and ±100 the full control effect; nearly all actives have a fitted effect of over 60% in size
#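 AlphaScreen proximity signal between nickel-chelate acceptor and streptavidin donor beads (final 10 ug/mL) reports binding of 50 nM L3MBTL1 to 75 nM biotin-H3 K9me1 peptide; complex incubated with compounds 30 min at room temperature; cefsulodin titration as control.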
# G9a inh – inhibitors of human histone lysine methyltransferase G9a; Potency, µM (highest dose often 102 µM), for the others: at the top dose activity, negative = inhibition, most hits filed as inhibitors; 350,000 tested, 8.8% active; G9a H3K9 monomethylation, AlphaScreen, 2 h; Q96KQ7; AID 504332; further: on the % scale 0 is the no-effect control and ±100 the full control effect; nearly all actives have a fitted effect of over 75% in size
# Target sequence (Q96KQ7 913-1193 limits assumed): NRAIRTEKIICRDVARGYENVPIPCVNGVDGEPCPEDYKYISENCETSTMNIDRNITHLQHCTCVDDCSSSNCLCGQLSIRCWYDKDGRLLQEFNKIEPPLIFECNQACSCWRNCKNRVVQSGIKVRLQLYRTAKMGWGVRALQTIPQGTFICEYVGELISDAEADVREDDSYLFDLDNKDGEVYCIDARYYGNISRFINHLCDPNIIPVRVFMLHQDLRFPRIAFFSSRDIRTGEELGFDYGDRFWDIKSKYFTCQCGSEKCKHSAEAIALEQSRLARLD
#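 Using a bead-based AlphaScreen, monomethylated H3K9 product from 2 h room-temperature reactions (G9a 20 nM, peptide 500 nM, SAM 20 uM) was detected with 0.5 ug/mL rabbit anti-H3K9me1 antibody.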
# BAZ2B block – inhibitors of human BAZ2B bromodomain | Q9UIF8 | AlphaScreen BAZ2B-H3K14Ac peptide displacement | Potency, µM (highest dose often 114 µM), for inactives: top-dose activity change, negative = inhibition, most hits filed as inhibitors | 360,000 tested, 4.4% active | AID 504333; further: on the % scale 0 is the no-effect control and ±100 the full control effect; nearly all actives have a fitted effect of over 60% in size
#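 In this displacement format the biotinylated H3(5-23) peptide acetylated at Lys14 serves as ligand at 50 nM, with BAZ2B at 50 nM in PBS pH 7.4 containing 0.01% Tween-20. Donor and acceptor beads are 10 ug/mL final.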
# JMJD2A Tudor – blocks the human JMJD2A Tudor domain | AlphaScreen JMJD2A-Tudor / H3K4me3 peptide binding | Potency, µM (titrated, usually from 114 µM), inactives show top-dose activity change, negative = inhibition, hits mostly inhibitors | 390,000 tested, 4.4% active | AID 504339; further: on the % scale 0 is the no-effect control and ±100 the full control effect; nearly all actives have a fitted effect of over 50% in size
# The depositor's hits bear a star; ? = inconclusive; . = no result given; ! = a repeat was not active; [ ] = dose if it differs, or a comment. Most compounds without a hit are left out; they make up all but 12% or so of the library. The call rests on the fitted dose curve; in most records, active means well fitted curve in the direction sought with a large enough effect; inconclusive means small, poorly fitted or top-dose-only effect, or another doubt; inactive means no such curve, though single readings can be large; an effect the other way counts as inactive or inconclusive. Potency means the concentration at half of the fitted maximal effect.
SMILES,HP1b chromo inh,Sfp inh,L3MBTL1 block,G9a inh,BAZ2B block,JMJD2A Tudor
CN1C(=O)C(=Cc2ccc(N3CCCCC3)o2)C(=O)N(C)C1=S,-13%,56µM*,-26%,.,-29%,-33%
CN1C(=O)NC(=O)[C@]2(Cc3ccccc3N3CCN(c4ccccc4)CC32)C1=O (some centres undefined),11%,-17%,.,3.2µM*,-28%,-33%
CCN(CC)Cc1cc(Nc2ccnc3cc(Cl)ccc23)ccc1O,17%,7%,-14%,?,50µM*!,-28%
C/C=C1/C[C@@H](C)[C@@](C)(O)C(=O)OCC2=CCN3CC[C@@H](OC1=O)[C@@H]23,22%,10%,.,.,.,-19%
Cc1cc(C)cc(N2C(=O)NC(=O)/C(=C\c3cccn3-c3ccccc3)C2=O)c1,18%,-4%,1%,?,-19%,-15%
COc1ccccc1N1CCN(Cc2ccc(Br)cc2)CC1,21%,?,1%[2.29 µM],?,?,-33%
Oc1ccccc1O,?,.,18µM*,1.8µM*,6%,40µM*
CCN[C@]1(c2cccs2)CCCCC1=O,.,2%,.,18%[21.5 µM],.,.
N#CC(C#N)=Cc1cccnc1,-24%,-25%,11%,.,-1%,-4%[57.1 µM]
CCOC(=O)c1cccc(N)c1,.,21%,.,?,.,.
C[N+](C)(C)CCOC(=O)CBr,15%,-25%,?,25µM*!,11%,-18%
COc1ccc(CNc2oc(-c3cccc4ccccc34)nc2P(=O)(OC)OC)cc1,90%,50µM*,.,0%,.,41%
Cl.Cl.Cl.Cl.Cl.Cl.N.N.N.N.NNNNN.NNNNN.O.O.[Ru].[Ru].[Ru],.,50µM*,.,.,.,.
CCOc1ccc(CC2C(=O)NC(=O)N(c3ccc(CC)cc3)C2=O)cc1 (centres undefined),22%,56µM*,.,?,-30%,-2%
CO[C@H]1C=C2CCN(C)[C@@H]2[C@@H]2c3cc4c(cc3C(=O)O[C@H]21)OCO4,.,9%,.,2%[21.5 µM],.,.
COc1ccc(/C=C2/C(=O)NC(=O)N(C3CCCCC3)C2=O)cc1CSc1ccccn1,.,56µM*,-5%,?,?,.
C=CCN1C(=O)/C(=C/c2ccc(N3CCOCC3)o2)C(=O)NC1=S,7%,-5%,-47%,?,?,-12%
CC/C=C\C/C=C\C/C=C\C/C=C\C/C=C\CCCC(N)=O,.,-10%,.,.,.,.
CN1C(=O)C(=Cc2c(OCc3cnc(Cl)s3)ccc3ccccc23)C(=O)N(C)C1=O,40%,?,-5%,?,?,-2%
O=C(N/N=C1/CN2CCC1CC2)c1cccc(O)c1,2%,-16%,.,10µM*,?,45µM*
CCOCCCn1c(N)c(C(=O)Nc2sc3c(c2C(=O)OC)CCCC3)c2nc3ccccc3nc21,6%,?,-5%,5.6µM*,?,-31%
Oc1cc2c(cc1O)[C@H]1c3ccccc3CN[C@@H]1CC2,.,32µM*,.,2.5µM*,?,.
O=C1NC(=S)N(c2ccc(F)cc2)C(=O)/C1=C/c1ccccc1O,31%,-14%,.,-19%,0%,-3%
C[C@H](NC(C)(C)C)C(=O)c1cccc(Cl)c1,.,30%,.,?,.,.
C1=C(c2ccccc2)CCNC1,9%,5%,12%,.,3%,-12%
SMILES,HP1b chromo inh,Sfp inh,L3MBTL1 block,G9a inh,BAZ2B block,JMJD2A Tudor
CCCCn1c(NC(=O)c2ccco2)c(C(=O)OCC)c2nc3ccccc3nc21,55%,50µM*,-6%,?,9%,-17%
c1cncc([C@@H]2CCCCN2)c1,.,23%,.,-2%[21.5 µM],.,.
CCCCCC(O)C1C(=O)OC(C)C(O)\C=C/C=C\C=C/C=C\C=C(\C)C(O)C(O)C(O)CC(O)CC(O)CC(O)CC(O)CC1O (centres undefined),.,9%,.,-20%[12.7 µM],.,.
CCC1COC(Cn2cncn2)(c2ccc(Cl)cc2Cl)O1 (centres undefined),.,-23%,.,.,.,.
Cc1nn2c(=O)cc(N3CCNCC3)nc2s1,.,.,.,.,.,-2%
C=C1C2C[C@]3(C4CC5[C@@]6(C)CC[C@H](O)[C@@]5(C3CC2=O)C4[N+]([O-])(CC)C6)[C@@H]1O (some centres undefined),.,10%,.,.,.,.
CC[C@H]1CN(C)C[C@@]2(C(=O)OC)Cc3c([nH]c4ccccc34)C(=O)C[C@@H]12,27%,.,.,.,.,-7%
COc1cc(OC)c(OC)cc1/C=C1/C(=O)NC(=O)N(Cc2ccccc2)C1=O,22%,-14%,1%,50µM*,-18%,-19%
CC1C(=O)OC2CCN3CC=C(COC(=O)[C@](C)(O)[C@]1(C)O)C23 (some centres undefined),.,33%,.,-10%[2.33 µM],.,.
CC1(C)S[C@H]2[C@@H](N)C(=O)N2[C@H]1C(=O)O,.,56µM*,.,.,.,.
CC(C)c1ccc(N2C(=O)NC(=O)/C(=C\C=C\c3ccco3)C2=O)cc1,1%,-18%,.,?,-27%,?
C=CCN1CCc2cccc3c2[C@H]1Cc1ccc(O)c(O)c1-3,35µM*,45µM*,-13%,0.53µM*,?,16µM*
Oc1ccc(C2=CCNCC2)cc1O,?,.,.,.,.,10µM*
Oc1ccc2c(c1)[C@@]13CCCCC1[C@@H](C2)N(CC1CCC1)CC3 (some centres undefined),.,7%,.,.,.,.
CNc1ccccc1C(=O)O,.,0%,.,.,.,.
CC(C)OC(=O)C(O)(c1ccc(Cl)cc1)c1ccc(Cl)cc1,.,-2%,.,.,.,.
CC(C)c1ccc(N2C(=O)NC(=O)/C(=C\c3cnc(-c4ccccc4)nc3)C2=O)cc1,?,45µM*,-3%,?,-29%,-12%[11.4 µM]
CC(=O)Oc1ccc2c3c1OC1[C@@H](OC(C)=O)C=C[C@H]4[C@H](C2)N(C)CC[C@]314 (some centres undefined),.,25%,.,-42%[12.7 µM],.,.
C[N+](C)(C)c1ccccc1,17%,-5%,-13%,20µM*,-13%,?
NCC#Cc1ccccc1,.,.,.,31%[12.7 µM],.,.
